# Bioassay records as filed in PubChem BioAssay.
# Compounds with a hit are over-represented: about 9% of the library has one in this group of screens.
# ALOX12 inh – blocks human arachidonate 12S-lipoxygenase; P18054; Potency, µM (top dose mostly 108 µM), for inactives: at the highest dose activity change, negative = inhibition, most hits filed as inhibitors; AID 1671190; purified 12hLO, xylenol orange hydroperoxide absorbance; 1.1% of 580,000 active; note: % is set by controls: 0 for no effect and ±100 for the full control effect
#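 Purified human 12hLO (150 nM final) in 25 mM Hepes, 0.01% Triton X-100, pH 7.0 was preincubated 15 min at room temperature with compound. Then 40 uM arachidonic acid was added, 30 min. Hydroperoxide was read by Fe-XO absorbance ratio 573/405 nm.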
# JMJD2A Tudor inh – inhibitors of human JMJD2A Tudor domain. O75164. AlphaScreen JMJD2A-Tudor / H3K4me3 peptide binding. Potency, µM (series often up to 114 µM), inactives show at the highest dose activity change, negative = inhibition, hits mostly inhibitors. 4.4% of 390,000 active; note: % is set by controls: 0 for no effect and ±100 for the full control effect; nearly all actives have a fitted effect of over 50% in size
# HP1b binding inh – HP1-beta chromodomain-methylated histone interaction inhibition | 0.56% of 390,000 active | P83916 | AlphaScreen HP1-beta / biotin-H3K9me3 peptide binding | Potency, µM (doses to about 114 µM), inactives show at the top dose activity change, negative = inhibition, most hits filed as inhibitors; note: nearly all actives have a fitted effect of over 70% in size
#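 HP1-beta protein (50 nM final) preincubated 30 min at room temperature with biotinylated H3(1-18)K9me3 peptide (50 nM) in PBS pH 7.4, 0.01% Tween-20, then compound added for 30 min. AlphaScreen streptavidin donor/nickel chelate acceptor beads (10 ug/mL final), 30 min dark, luminescence read.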
# G9a inh – blocks human histone lysine methyltransferase G9a. Q96KQ7. G9a H3K9 monomethylation, AlphaScreen, 2 h. Potency, µM (titrated, usually from 102 µM), for inactives: at the top dose activity, negative = inhibition, most hits filed as inhibitors. 8.8% of 350,000 active; note: % is set by controls: 0 for no effect and ±100 for the full control effect; nearly all actives have a fitted effect of over 75% in size
#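 Using a bead-based AlphaScreen, monomethylated H3K9 product from 2 h room-temperature reactions (G9a 20 nM, peptide 500 nM, SAM 20 uM) was detected with 0.5 ug/mL rabbit anti-H3K9me1 antibody.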
# BAZ2B block – blocks human BAZ2B | AlphaScreen BAZ2B-H3K14Ac peptide displacement | Potency, µM (highest dose often 114 µM), for the others: at the highest dose activity change, negative = inhibition, usual class: inhibitors | Q9UIF8 | 4.4% of 360,000 active | AID 504333; note: % is set by controls: 0 for no effect and ±100 for the full control effect; nearly all actives have a fitted effect of over 60% in size
#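 AlphaScreen displacement of biotin-H3(5-23)K14Ac peptide (50 nM final) from BAZ2B (50 nM final) in PBS pH 7.4, 0.01% Tween-20; complex preformed 30 min RT, then compounds (top 110 uM) 30 min RT, beads 20 min dark.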
# PLK1 PBD inh – blocks phosphopeptide binding to human PLK1 polo-box domain; 2.8% of 360,000 active; Potency, µM, without a hit: max response, negative = inhibition, usual class: inhibitors; P53350; Plk1 PBD binding of FITC phosphopeptide, fluorescence polarization; note: series mostly up to about 57 µM; % is set by controls: 0 for no effect and ±100 for the full control effect; nearly all actives have a fitted effect of over 65% in size
# Numbers without * were called inactive; ? = inconclusive; · = no result given; [ ] = another dose, or the depositor's remark. Calls come from the whole dose curve; as a rule, active = well fitted curve in the direction sought with a large enough effect; inconclusive = small, poorly fitted or top-dose-only effect, or another doubt; inactive = no such curve, though single readings can be large; an effect the other way counts as inactive or inconclusive. Potency is the fitted concentration of half-maximal effect.
SMILES,ALOX12 inh,JMJD2A Tudor inh,HP1b binding inh,G9a inh,BAZ2B block,PLK1 PBD inh
O=C(Nc1cccnc1)c1c(O)c2cccc3c2n(c1=O)CC3,11%,-10%,21%,-36%[12.7 µM],1%,-7%
CCCc1c(C)nc2ccccc2c1SCCC(=O)O,-40%,·,·,·,·,·
O=C(Nc1cccc(NC(=O)c2cc([N+](=O)[O-])ccc2Cl)n1)c1cc([N+](=O)[O-])ccc1Cl,·,?,12%,·,·,-13%
COc1cc(OC)c(OC)cc1/C=N/Nc1nc2ccccc2[nH]1,393%,-28%,43%,1%,-12%,-10%
COc1ccc(OC)c(-c2csc(NC(=O)Cc3cc(OC)c(OC)c(OC)c3)n2)c1,0%,-16%,12%,19%,1%,-4%
CCOC(=O)c1c(CN2CCCCC2)oc2ccc(OC)cc12,?,?,23%,19%[2.33 µM],-32%,-5%
Cc1cccc(C)c1NC(=O)CCCCCC1NC(=O)NC1C (configuration not stated),-8%,3%,53%,13µM*,8.9µM*,1%
O=C(O)CSc1nnc(-c2cccs2)n1-c1ccc(Cl)cc1,-62%,18µM*,?,?,-18%,27µM*
COc1ccc(C)cc1NC(=O)COC(=O)C1CC1,0%,-10%,39%,38%[12.7 µM],13%,-1%
CC(=O)N1CCC(C(=O)N2CCC3(CC2)NC(=O)N(c2cccc(Cl)c2)N3)CC1,1.3µM*,·,·,·,·,·
COc1ccc(OC)c(-c2nnc3n2N=C(c2ccc(OC)c(OCC4CC4)c2)CS3)c1,·,?,9%,·,·,·
Cc1ccccc1-c1n[nH]c(=S)n1/N=C/C=C/c1ccco1,?,18µM*,-11%,2.2µM*,45µM*,?
O=C(Nc1nc(C23CC4CC(CC(C4)C2)C3)cs1)c1cc(-c2cccnc2)nc2ccccc12,-23%,·,·,·,·,·
Cc1ccc(NC(=S)N/N=C/c2cccn2Cc2ccccc2F)cc1,0%,?,26%,?,28µM*,-22%
O=C(c1ccccc1F)N1CCN(CC2CC3C=CC2C3)CC1 (configuration not stated),-26%,4µM*,?,?,56µM*,-1%
Cc1cc(NC(=O)c2ccc([N+](=O)[O-])cc2)no1,0%,?,-10%,20%,-13%,21µM*
COc1cc(C(=O)NNC(=O)CCOc2cccc(Br)c2)cc(OC)c1OC,-2%,1%,31%,-28%[2.33 µM],-1%,0%
COc1cc(NS(=O)(=O)c2ccc(N/C=C\C(=O)c3ccc(OC)c(OC)c3)cc2)nc(OC)n1,-21%,-13%,27%,?,-10%,-13%
O=S(=O)(/C=C/c1ccccc1)N1CCOCC1,1%,4%,34%,89µM*,-2%,3%
Cc1noc(-c2ccn3c(CNC(=O)c4cc(F)ccc4F)nnc3c2)n1,17%,·,·,·,·,·
Cc1cc(Nc2cc(C)on2)n2ncnc2n1,1.3µM*,-6%,43%,?,6%,-6%
N#Cc1ccc(C(=O)NC2CCCc3ccccc32)cc1 (configuration not stated),2%,7%,48%,50µM*,4%,-6%
C=CCNC(=O)c1cc(Cl)cc(Cl)c1,-4%,45µM*,-7%,-3%,-4%,30µM*
CC(/C=C1\SC(=S)N(NC(=O)c2cccc(O)c2)C1=O)=C\c1ccccc1,-16%,22µM*,?,8.9µM*,11µM*,-8%
Nc1cc([N+](=O)[O-])ccc1Nc1ccccc1,?,?,-33%,40µM*,?,-5%
SMILES,ALOX12 inh,JMJD2A Tudor inh,HP1b binding inh,G9a inh,BAZ2B block,PLK1 PBD inh
Cc1ccc(OCc2nnc(NC(=O)Nc3ccccc3F)s2)c(C)c1,-3%,·,·,·,·,·
CN(C(=O)Nc1ccccc1)C1CCOc2ccccc21 (configuration not stated),40%[176 µM],·,·,·,·,·
CCOC(=O)c1c(C)oc2nc(C)nc(NCC3CCN(Cc4ccc(C)cc4)CC3)c12,-6%,-21%,15%,-24%[59 µM],1%[57.1 µM],·
COCC(=O)N1CCN(Cc2noc(C(C)(C)C)n2)CC1,2%,·,·,·,·,·
O=C(O)CCCOc1ccc(Br)cc1,2%,·,·,·,·,·
CC1CCCCC1NC(=O)/C(C#N)=C/c1ccc2c(c1)OCCO2 (configuration not stated),·,-11%,41%,2%[59 µM],-5%,27µM*
CCC1Nc2ncnc(N3CCN(c4ccccn4)CC3)c2N(Cc2ccc(Cl)cc2)C1=O (configuration not stated),?,?,0%,-26%[2.33 µM],56µM*,-15%
COC(=O)C1CSc2[nH]c(=O)sc2C1c1ccc(OC)c(OC)c1 (configuration not stated),-20%,-9%,-5%,71µM*,-29%,?
S=c1[nH]nc(-c2cccnc2)n1/N=C/C=C/c1ccco1,?,20µM*,35%,·,45µM*,-3%
CCOc1cc(C(=O)Nc2ccc(S(=O)(=O)Nc3nnc(CC)s3)cc2)cc(OCC)c1OCC,0%,25µM*,44%,?,-1%,-13%
Cn1c(SCC(=O)N/N=C/C=C\c2ccco2)nc2ccccc21,?,56µM*,?,·,?,?
CC(=O)c1sc2nsc(SCCN3CCCC3)c2c1N,0%,89µM*,?,-75%[59 µM],?,7.5µM*
Cn1nc(SCC(=O)O)sc1=S,0%,-5%,40%,-26%[59 µM],1%,2%
Cc1ccc(CNC(=O)C2CCN(S(=O)(=O)c3cccs3)CC2)cc1,-3%,89µM*,8%,-2%,8%,?
CN1CCN(c2ncc3nc(CCc4ccccc4)c(=O)n(CCC#N)c3n2)CC1,?,·,·,-1%[12.7 µM],·,·
